High-throughput results from PubChem.
Rows were chosen to be rich in hits. Some 3.8% of all compounds tested hit in one or more screens of this group.
Mot1-301 SUMO: inhibitors of SUMOylation pathway: yeast Mot1-301 growth rescue; S. cerevisiae Mot1-301 growth rescue, ATP luminescence, 38.5C; percent above DMSO median, 100 means doubled; growth rescue, % at 18.8 µM; hit rate 1% among 320,000; AID 2716;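 active = every valid replicate shows activation above 250% relative to neutral control wells; inactive = the rest, any valid replicate at or below 250%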;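 also: OY570 slx delta 5 strain wells were the positive control but not used for scaling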
MPTP block: inhibitors of mitochondrial permeability transition pore | isolated mouse mitochondria, Ca2+ swelling absorbance, 30 min | inhibition, % at 10 µM | hit rate 1.4% among 360,000;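 active = inhibition of 50% or more, scaled per plate between neutral and stimulator controls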;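 also: 0% = DMSO wells given calcium and 100% = 1 mM EGTA wells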
FAS TE block: FAS thioesterase (human) inhibition | inhibition, % at 15 µM | hit rate 0.67% among 360,000 | recombinant FAS-TE, OMFH fluorogenic substrate, fluorescence endpoint;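 active = compounds whose normalised, plate-corrected inhibition of enzyme fluorescence in the single-dose primary screen is 50% or more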;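 also: 0% = DMSO with enzyme and 100% = substrate without enzyme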
H9c2 protect: myocardial damage modulation in H9c2 cells; H9c2 cardiomyocytes, H2O2 injury protection, ATPLite, 2 h; protection from H2O2 cell death, % at 20 µM; hit rate 0.63% among 360,000;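 active = compounds giving at least 50% protection of heart cells from peroxide-induced death in the single-dose screen, raw or plate-pattern-corrected value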;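 also: 0% = DMSO wells with peroxide and 100% = DMSO wells without peroxide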
CR mimetic SO: yeast age-related superoxide inhibition as caloric restriction mimetic; S. cerevisiae aged cells, superoxide DHE fluorescence; stronger effect = lower value; superoxide response (% of plate mean), % at 10 µM; hit rate 0.18% among 330,000; AID 2690;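 active = superoxide response under a set limit, about three screen SD below normal, cut at about 65% in these data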;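 also: yeast aged for seven days with compound at 30 °C before DHE staining; 100% = average MFI of all compound-treated wells on the plate with controls excluded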
aDG glyco up: alpha-DG glycosylation activation; Pro5-aDG cells, alpha-DG glycosylation AlphaScreen (IIH6); 0% Pro5, 100% B10-LARGE cell signal; activation, % at 10 µM; hit rate 0.22% among 360,000;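 active = activation of at least 8% versus controls, or a plate z-score of at least 8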;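 also: Pro5 are CHO cells carrying HIG-tagged alpha-DG that lacks glycosylation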
An asterisk follows results filed as active; · = no result shown.

SMILES	Mot1-301 SUMO	MPTP block	FAS TE block	H9c2 protect	CR mimetic SO	aDG glyco up
Cc1cccc(N2CCN(C(=O)CCc3nc4ccccc4c(=O)[nH]3)CC2)c1C	-2	-1	-3	50*	104	1
COc1ccc(N=C2SC(C(N)=O)CC(=O)N2CCc2ccc(OC)c(OC)c2)cc1 (configuration not stated)	233	-3	-7	1	103	0
Cc1cc(C)cc(NC(=O)CN(C)CC(=O)N(CC(C)C)c2c(N)n(CC(C)C)c(=O)[nH]c2=O)c1	26	1	0	-1	95	0
COc1ccc(C(=O)NC2CC2)cc1OC1CCN(Cc2ccc(NC(C)=O)cc2)CC1	·	2	-4	6	·	0
Cc1ccccc1C(=O)Nc1ccc2c(C#N)c3nc4ccccc4nc3n2c1	-7	11	-5	65*	125	0
COCCCNC(CC(=O)Nc1cc(C)cc(C)c1)C(=O)O (configuration not stated)	1	3	-3	-5	99	0
Cc1cccc(N2CCN(C(=O)c3cccc(S(=O)(=O)N4CCOCC4)c3)CC2)c1C	·	-2	5	-6	·	1
O=c1cnc2ccccc2n1Cc1ccccc1	·	3	-7	-2	·	0
Cc1ccccc1N=Cc1cccc(O)c1O	-6	4	-6	58*	112	0
COc1ccc(-c2cnc3c(NC=O)cc(-c4cccc(NS(C)(=O)=O)c4)cn23)cc1OC	·	0	10	105*	·	0
Cc1cc(C)n2nc(SCc3cccc(S(=O)(=O)N(C)C)c3)nc2n1	2	5	-5	-15	66	0
COc1cc(COc2ccc(-c3nnco3)cc2)ccc1OC(F)F	110	-1	-4	-3	104	0
Cc1cc(C)c2c(ccc3ccccc32)n1	·	-1	-2	11	·	0
Cc1ccc(-c2nnn(CC(=O)NCCc3ccc4c(c3)OCO4)n2)o1	329*	-1	0	8	100	0
Cc1sc2nc(CSCC(=O)NC3(C#N)CCCCC3)[nH]c(=O)c2c1C	-7	-1	-11	18	103	0
NNC(=O)c1cc2ccccc2cc1O	1	0	-11	65*	94	0
COc1ccc(C=NNc2nc3c([nH]2)c(=O)n(C)c(=O)n3C)cc1	·	-1	-7	73*	·	0
Cc1ccc(C(C)C)c(OCc2ccc(C(=O)N/N=C/c3ccc(O)c(O)c3)cc2)c1	4	42	1	97*	96	0
CCN1CCCC1CNC(=O)c1cn(C)c2ccc(S(=O)(=O)N3CCCCCC3)cc2c1=O (configuration not stated)	·	0	-14	-14	·	0
CSc1nc(N(C)NC(=O)c2ccc(Cl)cc2)c2ccccc2n1	334*	5	11	-14	124	0
Cc1ccc(-c2n[nH]c(=O)c3ccccc23)cc1S(=O)(=O)NCCN1CCOCC1	4	0	-6	49*	98	0
Cc1ccc(/C=N\NC(=O)c2cc(OCC(F)(F)F)ccc2OCC(F)(F)F)cc1	522	0	-8	-20	105	0
C=CCOc1ccc(C=Nc2ccc(OC)cc2)c(O)c1	-8	-1	-1	63*	91	0
C[C@H](CO)N1C[C@H](C)[C@@H](CN(C)C(=O)Nc2ccc3c(c2)OCO3)Oc2c(NC(=O)Nc3ccc(C(F)(F)F)cc3)cccc2C1=O	-10	0	76*	86*	109	-1
CCOc1ccc(C(C(=O)NCC2CCCO2)N(C(=O)c2snc(C(N)=O)c2N)c2ccccc2F)cc1 (configuration not stated)	-10	3	6	61*	90	0
SMILES	Mot1-301 SUMO	MPTP block	FAS TE block	H9c2 protect	CR mimetic SO	aDG glyco up
COC(=O)c1ccc(CNS(=O)(=O)c2ccc3ccccc3c2)cc1	330*	0	5	-12	89	0
COc1ccc2nc3cccc(OC)c3nc2c1	-17	2	-5	58*	67	0
Cc1ccc(N=Cc2cccc(O)c2O)c(C)c1	71	18	-8	73*	101	-1
CC(=O)c1c(C)n(-c2ccc(Cl)cc2)c2ccc(O)cc12	76	2	-4	12	96	0
Cc1ccc(N=Nc2c(C)[nH]n(C(N)=S)c2=O)cc1	-6	-2	-1	-1	102	0
O=C(NN=Cc1ccc(O)cc1O)c1ccccc1NS(=O)(=O)c1cccs1	-10	5	20	51*	70	0
Cc1ccn(CC(=O)N2CCCC(C(=O)c3cccc4ccccc34)C2)n1 (configuration not stated)	287	0	0	-9	114	0
O=C(COC(=O)c1ccc[n+]([O-])c1)Nc1ccc([N+](=O)[O-])cc1Cl	-9	1	-4	-5	112	0
CC(=O)c1ccc(NC(=O)Nc2ccncc2)cc1	-8	2	-8	-14	97	0
CC(=O)c1c(C)n(-c2cccc(Cl)c2)c2ccc(O)cc12	-8	0	4	62*	101	0
CCCCCc1nnc(NC(=O)c2ccc(N3CCCC3=O)cc2)s1	16	-1	0	-5	99	0
CCCCCCn1cnc2c(c1=O)c1nc3ccccc3nc1n2/N=C/c1ccco1	·	-5	20	55*	·	0
O=C1C=C(Nc2ccc(F)cc2)c2ccccc2C1=O	-3	2	22	-25	142	8.9*
O=[N+]([O-])c1cccc(-c2nc(NCc3ccccc3)c3ccccc3n2)c1	5	25	34	-10	92	0
Cc1cccc(N2CCN(C(=O)C3CCC(=O)N(Cc4ccccc4F)C3)CC2)c1C (configuration not stated)	14	1	-2	1	84	0
CN1CCN(C(c2cccnc2)c2ccc3cccnc3c2O)CC1 (configuration not stated)	174	-4	-7	62*	97	0
O=C(N/N=C/c1ccccn1)c1cc(-c2ccncc2)nc2ccccc12	-5	-1	4	77*	100	0
O=C(c1cc(COc2ccc3ncccc3c2)on1)N1CCCC(O)C1 (configuration not stated)	26	2	-1	-8	94	1
Cc1cc(C)c(S(=O)(=O)N2CCOC2CNC(=O)C(=O)NCCN2CCOCC2)c(C)c1 (configuration not stated)	-4	1	-2	3	94	0
CCOC(=O)COc1cccc(C2NC(=O)c3ccccc3O2)c1 (configuration not stated)	-11	0	-2	83*	106	0
